Experimental data published in PubChem BioAssay (NCATS).
Inconclusive results are not listed. The source made the active and inactive calls. Calls follow the shape of the dose curve; as a rule, active = well fitted curve in the direction sought with a large enough effect; inconclusive = small, poorly fitted or top-dose-only effect, or another doubt; inactive = no such curve, though single readings can be large; an effect the other way counts as inactive or inconclusive.

Legend:
HaCat [1] = assay: Cytotoxic Profiling of Annotated Libraries Using Quantitative High-Throughput Screening (AID 1296008); settings: Five cell lines viability, CellTiter-Glo ATP luminescence, 48-72 h; max response: active compounds read low; also: nearly all actives have a fitted effect of over 60% in size
In short: (§1)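 Cytotoxicity was measured as CellTiter-Glo ATP luminescence, read after 10 min at room temperature. Compound treatment of the cells lasted 48 or 72 hr at 37 degrees Celsius in a qHTS format.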

KB-3-1 = assay: as above; settings: Five cell lines viability, CellTiter-Glo ATP luminescence, 48-72 h; max response: active compounds read low
In short: as §1

NIH3T3 = assay: as above; settings: Five cell lines viability, CellTiter-Glo ATP luminescence, 48-72 h; max response: active compounds read low
In short: as §1

MCC-13 = assay: qHTS assay to identify novel small-molecules to repurpose for Merkel cell carcinoma treatment (AID 1296009); settings: MCC and control cell lines, CellTiter-Glo viability, 72 h; series mostly up to 46 µM; also: nearly all actives have a fitted effect of over 60% in size; also: potency is read from the fitted curve at half-maximal effect
In short: (§2)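 72 hr, 37 degree celsius; NPC 8-pt / MIPE 11-pt dose response; compound pinned in DMSO; CellTiter-Glo, 10 min RT, luminescence; normalized to no-cell and DMSO controls.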

MCC-26 = assay: as above; settings: MCC and control cell lines, CellTiter-Glo viability, 72 h; series mostly up to 46 µM
In short: as §2

MKL-1 = assay: as above; settings: MCC and control cell lines, CellTiter-Glo viability, 72 h; series mostly up to 46 µM
In short: as §2

UISO = assay: as above; settings: MCC and control cell lines, CellTiter-Glo viability, 72 h; series mostly up to 46 µM
In short: as §2

C33A = assay: Primary qHTS to identify gynecologic anti-cancer compounds using libraries of approved drugs and bioactive compounds (AID 1345084); settings: Gynecologic cancer cell panel viability, ATPlite luminescence, 48 h; series mostly up to 57.5 µM; also: nearly all actives have a fitted effect of over 55% in size
In short: (§3)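 Luminescence from the ATPlite ATP-monitoring reagent indicates viable cell number; lower signal means cytotoxicity. Cells received compound 16 h after seeding and were exposed for 48 h across five concentrations.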

CASKI = assay: as above; settings: Gynecologic cancer cell panel viability, ATPlite luminescence, 48 h; series mostly up to 57.5 µM
In short: as §3

Es-2 = assay: as above; settings: Gynecologic cancer cell panel viability, ATPlite luminescence, 48 h; series mostly up to 57.5 µM
In short: as §3

HeLa = assay: as above; settings: Gynecologic cancer cell panel viability, ATPlite luminescence, 48 h; series mostly up to 57.5 µM
In short: as §3

Hek293T = assay: as above; settings: Gynecologic cancer cell panel viability, ATPlite luminescence, 48 h, control line for the selectivity index; series mostly up to 57.5 µM
In short: as §3

JEG-3 = assay: as above; settings: Gynecologic cancer cell panel viability, ATPlite luminescence, 48 h; series mostly up to 57.5 µM
In short: as §3

OV90 = assay: as above; settings: Gynecologic cancer cell panel viability, ATPlite luminescence, 48 h; series mostly up to 57.5 µM
In short: as §3

MKL-2 = assay: qHTS assay to identify novel small-molecules to repurpose for Merkel cell carcinoma treatment (AID 1296009); settings: MCC and control cell lines, CellTiter-Glo viability, 72 h; series mostly up to 46 µM; also: nearly all actives have a fitted effect of over 60% in size; also: potency is read from the fitted curve at half-maximal effect
In short: as §2

WaGa = assay: as above; settings: MCC and control cell lines, CellTiter-Glo viability, 72 h; series mostly up to 46 µM
In short: as §2

CAOV3 = assay: Primary qHTS to identify gynecologic anti-cancer compounds using libraries of approved drugs and bioactive compounds (AID 1345084); settings: Gynecologic cancer cell panel viability, ATPlite luminescence, 48 h; series mostly up to 57.5 µM; also: nearly all actives have a fitted effect of over 55% in size
In short: as §3

HACAT [2] = assay: qHTS assay to identify novel small-molecules to repurpose for Merkel cell carcinoma treatment (AID 1296009); settings: MCC and control cell lines, CellTiter-Glo viability, 72 h; at 44.8 µM (top of the series) unless noted; also: nearly all actives have a fitted effect of over 60% in size; also: potency is read from the fitted curve at half-maximal effect
In short: as §2
% is scaled to controls: 0 for no effect and ±100 for the full control effect.

O=S1(=O)c2cccc3cccc(c23)N1CCCN1CCN(c2ccc(F)cc2)CC1
inactive: max response (HaCat [1]) -0.344% | max response (KB-3-1) -1.2% | max response (NIH3T3) -13.9% | Potency (MCC-13) | Potency (MCC-26) | Potency (MKL-1) | Potency (UISO) | Potency (C33A) | Potency (CASKI) | Potency (Es-2) | Potency (HeLa) | Potency (Hek293T) | Potency (JEG-3) | Potency (OV90)

CCOc1ccc(NC(=O)CC(C)O)cc1 (stereo not given)
inactive: max response (HaCat [1]) -5.23% | max response (KB-3-1) -22.8% | max response (NIH3T3) 4.45% | Potency (MCC-13) | Potency (MKL-1) | Potency (MKL-2) | Potency (UISO) | Potency (WaGa) | Potency (C33A) | Potency (CAOV3) | Potency (CASKI) | Potency (Es-2) | Potency (HeLa) | Potency (Hek293T) | Potency (JEG-3) | Potency (OV90)

C[C@@H]1C[C@H]2[C@@H]3CCC4=CC(=O)C=C[C@]4(C)[C@@]3(F)[C@@H](O)C[C@]2(C)[C@H]1C(=O)CO
inactive: max response (HaCat [1]) -8.02% | max response (KB-3-1) 11.3% | max response (NIH3T3) -2.44% | Potency (MCC-13) | Potency (MCC-26) | Potency (MKL-1) | Potency (MKL-2) | Potency (UISO) | Potency (WaGa) | Potency (C33A) | Potency (CAOV3) | Potency (CASKI) | Potency (Es-2) | Potency (HeLa) | Potency (Hek293T) | Potency (JEG-3) | Potency (OV90)

CC(=O)Oc1ccc(C(c2ccc(OC(C)=O)cc2)c2ccccn2)cc1
inactive: max response (HaCat [1]) -0.175% | max response (KB-3-1) -5.6% | max response (NIH3T3) -2.66% | Potency (MCC-13) | Potency (MCC-26) | Potency (MKL-1) | Potency (MKL-2) | Potency (WaGa) | Potency (C33A) | Potency (CAOV3) | Potency (Es-2) | Potency (Hek293T) | Potency (JEG-3)

Cc1c(C)n(Cc2ccccc2)c2ccc(C(=O)OCCN(C)C)cc12
inactive: outcome (HaCat [1]) | max response (KB-3-1) 1.73% | outcome (HACAT [2]) | Potency (MCC-13) | Potency (MCC-26) | Potency (MKL-1) | Potency (UISO) | Potency (WaGa) | Potency (C33A) | Potency (CASKI) | Potency (Es-2) | Potency (HeLa) | Potency (Hek293T) | Potency (JEG-3) | Potency (OV90)

C[C@@H]1C[C@H]2[C@@H]3C[C@H](F)C4=CC(=O)C(Cl)=C[C@]4(C)[C@@]3(F)[C@@H](O)C[C@]2(C)[C@@]1(O)C(=O)CO
inactive: max response (HaCat [1]) 2.77% | max response (KB-3-1) 11.7% | max response (NIH3T3) -7.22% | Potency (MCC-13) | Potency (MKL-1) | Potency (MKL-2) | Potency (UISO) | Potency (WaGa) | Potency (C33A) | Potency (CASKI) | Potency (Es-2) | Potency (HeLa) | Potency (Hek293T) | Potency (JEG-3) | Potency (OV90)

C[C@H]1C[C@H]2[C@@H]3CCC4=CC(=O)C=C[C@]4(C)[C@@]3(Cl)[C@@H](O)C[C@]2(C)[C@@]1(O)C(=O)CO
inactive: max response (HaCat [1]) -6.93% | max response (KB-3-1) 6.92% | max response (NIH3T3) -12.3% | Potency (MCC-13) | Potency (MCC-26) | Potency (MKL-1) | Potency (UISO) | Potency (WaGa) | Potency (C33A) | Potency (CASKI) | Potency (Es-2) | Potency (HeLa) | Potency (Hek293T) | Potency (JEG-3) | Potency (OV90)

COc1cc(OC)cc(OC)c1
inactive: max response (HaCat [1]) 4.71% | max response (KB-3-1) -2.29% | max response (NIH3T3) -4.81% | Potency (MCC-13) | Potency (MCC-26) | Potency (MKL-1) | Potency (MKL-2) | Potency (UISO) | Potency (WaGa) | Potency (C33A) | Potency (CAOV3) | Potency (CASKI) | Potency (Es-2) | Potency (HeLa) | Potency (Hek293T) | Potency (JEG-3) | Potency (OV90)

O=C1[C@H]2CCCC[C@H]2C(=O)N1CCCCN1CCN(c2nsc3ccccc23)CC1
active: Potency (UISO) 10.6 µM
inactive: max response (HaCat [1]) -5.6% | max response (KB-3-1) 2.4% | max response (NIH3T3) 2.44% | Potency (MCC-13) | Potency (MCC-26) | Potency (MKL-1) | Potency (C33A) | Potency (CAOV3) | Potency (CASKI) | Potency (Es-2) | Potency (HeLa) | Potency (JEG-3)

CCOC(=O)c1cccc(N)c1
inactive: max response (HaCat [1]) -20.5% | max response (KB-3-1) -6.64% | max response (NIH3T3) -6.41% | Potency (MCC-13) | Potency (MCC-26) | Potency (MKL-1) | Potency (MKL-2) | Potency (UISO) | Potency (WaGa) | Potency (C33A) | Potency (CAOV3) | Potency (CASKI) | Potency (Es-2) | Potency (HeLa) | Potency (Hek293T) | Potency (JEG-3) | Potency (OV90)

O=C1OC2(c3ccc(O)cc3Oc3cc(O)ccc32)c2ccccc21
inactive: max response (HaCat [1]) -26.2% | max response (KB-3-1) -10.5% | max response (NIH3T3) -4.38% | Potency (MCC-13) | Potency (MCC-26) | Potency (MKL-1) | Potency (MKL-2) | Potency (UISO) | Potency (WaGa) | Potency (C33A) | Potency (CAOV3) | Potency (CASKI) | Potency (Es-2) | Potency (HeLa) | Potency (Hek293T) | Potency (JEG-3) | Potency (OV90)

CN(C)CC/C=C1/c2ccccc2COc2ccc(CC(=O)O)cc21
inactive: max response (HaCat [1]) -4.81% | max response (KB-3-1) -7.2% | max response (NIH3T3) -1.64% | Potency (MCC-13) | Potency (MCC-26) | Potency (MKL-1) | Potency (MKL-2) | Potency (UISO) | Potency (WaGa) | Potency (C33A) | Potency (CAOV3) | Potency (CASKI) | Potency (Es-2) | Potency (HeLa) | Potency (Hek293T) | Potency (JEG-3) | Potency (OV90)

Oc1c(I)cc(I)c2cccnc12
active: Potency (MKL-1) 18.8 µM | Potency (MKL-2) 11.9 µM
inactive: outcome (HaCat [1]) | max response (KB-3-1) -18.8% | outcome (HACAT [2]) | Potency (MCC-13) | Potency (MCC-26) | Potency (C33A) | Potency (CAOV3) | Potency (CASKI) | Potency (HeLa) | Potency (Hek293T) | Potency (JEG-3) | Potency (OV90)
